Assay outcomes (PubChem BioAssay)
BJeLR viability: BJeLR cell viability loss; BJeLR (HRASV12) viability, CellTiter-Glo ATP luminescence, 48 h; inhibition, % (test concentration not listed); hit rate 0.17% among 300,000; in the data active = inhibition above about 50%
PrPC surface inh: reduces human prion protein on the cell surface | P04156 | cell surface PrPC, TR-FRET read-out | inhibition, % at 13.8 µM | hit rate 0.43% among 370,000 | AID 720596; in the data active = inhibition above about 24%; note: 0% = median of the test wells and 100% = reference compound wells
FBA Mtb inh: Mtb fructose-bisphosphate aldolase inhibition; hit rate 2.3% among 360,000; purified M. tuberculosis FBA, fluorescence read-out; inhibition, % at 1 µM; P9WQA3; AID 588726;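 note: 0% = vehicle and 100% = reference inhibitor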
RecA intein inh: blocks M. tuberculosis RecA intein splicing; cell-free RecA intein splicing, fluorescence; inhibition, % (test concentration not listed); hit rate 0.75% among 290,000; AID 2221; in the data active = inhibition above about 30%;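 note: 0% = vehicle wells and 100% = reference inhibitor control wells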
Target sequence (P9WHJ3 whole entry, looked up): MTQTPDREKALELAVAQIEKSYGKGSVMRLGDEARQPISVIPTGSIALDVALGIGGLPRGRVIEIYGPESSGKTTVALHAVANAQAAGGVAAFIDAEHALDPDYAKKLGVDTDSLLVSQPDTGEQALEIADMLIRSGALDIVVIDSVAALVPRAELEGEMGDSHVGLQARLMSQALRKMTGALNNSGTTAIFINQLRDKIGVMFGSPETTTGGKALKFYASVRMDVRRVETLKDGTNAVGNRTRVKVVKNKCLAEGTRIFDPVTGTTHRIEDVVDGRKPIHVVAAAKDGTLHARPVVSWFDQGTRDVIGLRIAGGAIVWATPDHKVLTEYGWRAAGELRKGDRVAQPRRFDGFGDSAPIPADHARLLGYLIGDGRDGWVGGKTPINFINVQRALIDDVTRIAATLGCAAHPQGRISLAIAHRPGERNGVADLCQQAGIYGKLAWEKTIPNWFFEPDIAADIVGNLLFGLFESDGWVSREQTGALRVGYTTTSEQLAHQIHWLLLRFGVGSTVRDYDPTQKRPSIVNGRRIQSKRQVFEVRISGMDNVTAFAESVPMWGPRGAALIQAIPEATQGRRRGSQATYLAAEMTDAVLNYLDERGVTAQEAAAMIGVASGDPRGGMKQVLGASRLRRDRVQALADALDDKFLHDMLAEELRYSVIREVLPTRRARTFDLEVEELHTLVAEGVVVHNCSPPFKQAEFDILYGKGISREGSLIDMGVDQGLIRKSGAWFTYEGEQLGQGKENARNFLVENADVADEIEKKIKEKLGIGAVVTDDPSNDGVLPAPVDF
GDH-TPI counter-1: inhibits GDH-TPI coupling enzymes, artifact for Mtb FBA screen; GDH-TPI coupled enzyme counterscreen, NADH absorbance; inhibition, % at 4.8 µM; hit rate 1.2% among 360,000; in the data active = inhibition above about 30%;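 note: 0% = DMSO wells and 100% = wells lacking the enzyme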
Mtb FBA inh conf: confirmation of M. tuberculosis fructose-bisphosphate aldolase inhibitors. hit rate 78% among 5,600. shares compounds with FBA Mtb inh. purified M. tuberculosis FBA, fluorescence read-out. inhibition, % at 1 µM;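 note: 0% = vehicle wells and 100% = reference inhibitor wells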
GDH-TPI counter-2: GDH-TPI inhibition counter-screen for FBA inhibitors; shares compounds with FBA Mtb inh; GDH-TPI coupled enzyme counterscreen, fluorescence; inhibition, % at 1 µM; hit rate 81% among 5,600; AID 652141; in the data active = inhibition above about 10%
GDH-TPI DR: inhibits GDH-TPI coupling enzymes in dose response; shares compounds with FBA Mtb inh; AID 652145; IC50, µM; hit rate 79% among 170; GDH-TPI coupled enzyme assay, fluorescence, artifact counterscreen; call rule not given here
Numbers without * were called inactive; . = no result given; + = active, no number; ! = not confirmed by another sample. Rows were chosen to be rich in hits. Some 4.2% of all compounds tested hit in one or more screens of this group. Cut-off read from the data, not from the text of the source, unless noted: active = inhibition above about 27%; inactive = the rest.

SMILES	BJeLR viability	PrPC surface inh	FBA Mtb inh	RecA intein inh	GDH-TPI counter-1	Mtb FBA inh conf	GDH-TPI counter-2	others
NS(=O)(=O)c1ccc(CCNC(=O)CSc2cccs2)cc1	8	-4	97*	-1	1	87*	56*
O=C(Nc1ccccc1)n1ccc2ccc(-c3ccc4cc[nH]c4c3)cc21	.	3	.	.	.	.	.
Cc1cc2nc(-c3ccc(SCC(=O)N4CCOCC4)nc3)[nH]c2cc1C	11	-4	54*	-6	31*	57*	50*
CN(Cc1ccccc1)S(=O)(=O)c1cccc(C(=O)OCc2ccc(Oc3ccccc3)cc2)c1	.	-3	.	.	.	.	.
COc1cc(-c2nc3ccc(C)cn3c2NCc2ccccc2)ccc1-c1cccc(Cl)c1	.	3	40*	.	9	8	-2
COc1ccc(S(=O)(=O)N2CCN(C(=O)C3CC(=O)N(c4ccccc4F)C3)CC2)cc1OC (stereo unspecified)	.	-1	33*	.	-1	150*	94*
Nc1cc(Cl)ccc1C(=O)OCC(=O)NC1CCS(=O)(=O)C1 (stereo unspecified)	-4	-2	52*	-1	12	170*	158*
Cc1ccc(N2N=C(c3ccc(F)cc3)CC2c2ccco2)cc1 (stereo unspecified)	1	3	62*	-4	10	112*	96*
c1ccc2c(c1)Oc1cccc3cccc-2c13	-3	9	28*	5	13	86*	81*
O=C(NC1CCC1)c1ccc(C#Cc2cccc(F)c2)cn1	.	13	.	.	.	.	.
COc1ccccc1NC(=O)OC[C@@H]1CSCCS(=O)(=O)N1	.	0	.	.	.	.	.
O=C(N(c1ccccc1)c1ccccc1)N(c1ccccc1)c1ccccc1	12	-3	0	0	-11	.	.
COc1cc(NC(=O)CSc2nc3ccccc3cc2C)c(C(=O)O)cc1OC	-9	10	9	3	14	.	.
FC(F)(F)c1ccc2c(c1)N1CCCC1CN2 (stereo unspecified)	5	-16	4	-2	0	.	.
O=c1c2cc([N+](=O)[O-])cc([N+](=O)[O-])c2[nH]n1-c1ccccc1	17	-71	-27	3	12	.	.
CC(C)C(OC(=O)c1ccco1)C(=O)NCc1ccc2c(c1)OCO2 (stereo unspecified)	-6	-4	74*	1	2	135*	84*
CN(C(=O)COC(=O)c1ccc(Cl)cc1N)C1CCCCC1	-4	3	39*	-2	4	40*	32*
Cc1ccc2oc(-c3cccc(N)c3)nc2c1	-6	-2	78*	.	2	63*	58*
CCCCn1c2nc3ccccc3nc2c2c(=N)oc(C)nc21	.	-3	31*	.	2	35*	26*
COc1ccc(-c2ccc3nnc(SCC(=O)N4CCCC4)n3n2)cc1	2	-35	27*	1	3	189*	160*
O=C(CN1CCN(c2cccc(Cl)c2)CC1)N1CCCC1	2	2	-14	-3	-8	.	.
Cc1ccc2c(c1)c1c3n2CCNC3CCC1 (stereo unspecified)	1	4	81*!	.	-1	44*	37*
CCC(=O)Nc1c(C#N)c2nc3ccccc3nc2n1-c1ccccc1C	-2	-3	36*	-108	9	76*	64*
O=C(CN1C(=O)c2ccccc2C1=O)Nc1cccc2cccnc12	3	8	9	0	1	.	.
COC(=O)[C@]12C[C@H](CC(=O)NCC3CCCCC3)C(=O)N(Cc3cccc4ccccc34)C1=C[C@H](C(C)C)O[C@@H]2C1CC1	.	-3	.	.	.	.	.
SMILES	BJeLR viability	PrPC surface inh	FBA Mtb inh	RecA intein inh	GDH-TPI counter-1	Mtb FBA inh conf	GDH-TPI counter-2	others
CCOC(=O)[C@]12CCCC=C1N(CCCOC)C(=O)[C@@H]2CC(=O)NCC1CCCCC1	.	-4	.	.	.	.	.
COc1cccc(CNc2nc3cc(-c4cccc(Cl)c4)sc3c(=O)n2C)c1	.	-2	4	.	15	.	.
O=S(=O)(Nc1cccc(-c2cn3cccnc3n2)c1)c1ccccc1	8	-8	75*	-10	15	66*	47*
COc1ccc(-c2cc(C(F)(F)F)n3nc(C(=O)NCCCn4ccnc4)cc3n2)cc1	-2	-39	48*	-29	7	1	-1
CC(Oc1ccc2c(c1)oc(=O)c1ccccc12)C(=O)NCCCN1CCOCC1 (stereo unspecified)	-5	15	64*	0	11	11	10	GDH-TPI DR=2.9*
Cc1ccc(-c2nc3cc(NS(=O)(=O)c4ccc(C)cc4)ccc3o2)cc1	-1	4	33*	-4	14	45*	28*
COCCn1nnnc1CN(Cc1ccco1)Cc1cc2cc3c(cc2[nH]c1=O)OCO3	14	-2	48*	-12	22	+	+
CN(Cc1ccccc1C#N)S(=O)(=O)c1cccs1	13	-4	5	-3	-2	.	.
CCCn1nc2cc(C(=O)NC3CCCc4ccccc43)ccc2c1OCC (stereo unspecified)	4	9	56*	5	-8	137*	99*
CCN(CC)C(=O)[C@H]1C[C@H](CC(=O)NC(C)(C)C)C(=O)N2CCc3c([nH]c4cc(-c5ccco5)ccc34)[C@]12C	.	6	38*	.	8	+	140*
O=S1(=O)CC2c3ccccc3CN2CN1Cc1ccccc1 (stereo unspecified)	.	-4	.	.	.	.	.
CCCCOc1ccc(C(=O)NC2CCCCN(CCC)C2=O)cc1 (stereo unspecified)	.	3	.	.	.	.	.
CCCCc1ccc(-c2noc(CCC(=O)NCC)n2)cc1	.	11	.	.	.	.	.
CCOC(=O)c1c(-c2ccccc2)oc2ccc(OC)cc12	3	-1	24	4	3	.	.
CCCC(=O)Nc1ccc2c(c1)C(=O)N(C)[C@H]1CC[C@@H](CC(=O)OC)O[C@@H]1CO2	.	6	.	.	.	.	.
Cc1cccc(NC(=O)C2CCCN(c3nnc(-n4cccc4)s3)C2)c1C (stereo unspecified)	.	-3	.	.	.	.	.
Cc1ccc(S(=O)(=O)NNC(=S)NC(=O)c2ccc([N+](=O)[O-])cc2)cc1	5	-5	2	23	8	.	.
COc1ccccc1CCNC(=O)C(=O)c1cn(CC(=O)N2CCOCC2)c2ccccc12	9	-16	80*	-1	3	104*	85*
COc1ccc2nccc(C(N)=O)c2c1	-9	2	49*	-3	-7	43*	28*
